Measurements taken from PubChem BioAssay (NCATS).
Records with an inconclusive call do not appear. Active and inactive are the calls of the source. Calls follow the shape of the dose curve; as a rule, active = well fitted curve in the direction sought with a large enough effect; inconclusive = small, poorly fitted or top-dose-only effect, or another doubt; inactive = no such curve, though single readings can be large; an effect the other way counts as inactive or inconclusive. Peptide text beside a SMILES is read from it. * marks the point of attachment. Hexanoyl = CCCCCC(=O)*

Columns and labels:
[1] = target: Cellular tumor antigen p53 (Homo sapiens) (UniProt P04637); test: Primary qHTS for small molecule compounds that upregulate eGFP-tagged delta133p53alpha (in N-terminal) cells. (AID 2060322); conditions: NCI-H358 eGFP-delta133p53alpha fluorescence, 24 h; activation: stronger effect = higher value;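 also: series mostly up to about 56 µM; 0% = DMSO vehicle and 100% = reference activator; nearly all actives have a fitted effect of over 75% in size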
Summary of the method: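 NCI-H358 cells pre-induced 24 h with 10 ng/ml doxycycline to express N-terminal eGFP-delta133p53alpha, then dosed 24 h at 37C without doxycycline; fixed, Hoechst-stained, GFP intensity by laser scanning cytometry, normalized to DMSO (0%) and 57.5 uM 5-azacytidine (100%).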

[2] = target: Aldehyde dehydrogenase, mitochondrial (Homo sapiens) (UniProt P05091); test: qHTS for Inhibitors of the Aldehyde Dehydrogenase Family (ALDH2) Primary screen (AID 2061308);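 also: plate controls were vehicle for no effect and reference inhibitor for full effect; nearly all actives have a fitted effect of over 55% in size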
[3] = target: Retinaldehyde dehydrogenase 3 (Homo sapiens) (UniProt P47895); test: qHTS for Inhibitors of the Aldehyde Dehydrogenase Family (ALDH1A3) Primary screen (AID 2061315);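 also: plate controls were DMSO vehicle for no effect and reference inhibitor for full effect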

Sequence of Cellular tumor antigen p53 (Homo sapiens) (P04637 whole entry, looked up): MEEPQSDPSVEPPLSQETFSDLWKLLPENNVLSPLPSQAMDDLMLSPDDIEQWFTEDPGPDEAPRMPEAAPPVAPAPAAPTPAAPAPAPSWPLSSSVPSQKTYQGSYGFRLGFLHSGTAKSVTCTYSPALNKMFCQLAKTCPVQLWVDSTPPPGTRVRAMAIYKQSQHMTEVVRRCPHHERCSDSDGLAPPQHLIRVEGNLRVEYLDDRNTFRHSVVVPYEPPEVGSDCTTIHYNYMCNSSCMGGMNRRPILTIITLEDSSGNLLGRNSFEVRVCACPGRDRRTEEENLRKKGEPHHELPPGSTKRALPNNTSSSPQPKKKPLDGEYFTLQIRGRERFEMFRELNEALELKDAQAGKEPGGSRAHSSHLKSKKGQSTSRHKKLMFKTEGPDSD

C=C1C(OC(=O)/C(C)=C\C)[C@@]23CCC4[C@@](C)(CCC[C@@]4(C)C(=O)O)C2CC[C@H]1C3OC(C)=O (stereo partly specified)
inactive: activation [1] -28.2% | Potency [2] | Potency [3]

CC(C)(C)c1nnc(NS(=O)(=O)c2ccccc2)s1
inactive: activation [1] 11.7% | Potency [2] | Potency [3]

CC(=O)[C@H]1CC[C@H]2[C@@H]3CC=C4C[C@@H](OS(=O)(=O)O)CC[C@]4(C)[C@H]3CC[C@]12C
inactive: activation [1] -4.33% | Potency [2] | Potency [3]

C/C=C(\C)C(=O)OC1C=C(C)CC(OC(=O)c2ccc(O)cc2)C2C1(C)CCC2(O)C(C)C (stereo unspecified)
inactive: activation [1] -7.63% | Potency [2] | Potency [3]

COc1cc(Cc2cnc(N)nc2N)c(C(C)C)cc1OC
inactive: activation [1] -15.2% | Potency [2] | Potency [3]

COc1ccc2c(c1)OC[C@]1(O)c3cc4c(cc3O[C@H]21)OCO4
inactive: activation [1] -2.68% | Potency [2] | Potency [3]

O=C(NCc1ccc(OC(F)(F)F)cc1)C1c2c(F)cccc2C(=O)N1CCc1ccccn1 (stereo unspecified)
inactive: activation [1] 11.6% | Potency [2] | Potency [3]

COc1cc(O[C@@H]2O[C@H](CO)[C@@H](O)[C@H](O)[C@H]2O)c(CCC(=O)OC[C@H]2O[C@@H](Oc3cc(OC)c(C4OC(=O)C(C)(O)C4O)cc3CCC(=O)O)[C@H](O)[C@@H](O)[C@@H]2O)cc1C1OC(=O)C(C)(O)C1O (stereo partly specified)
inactive: activation [1] -6.11% | Potency [2] | Potency [3]

CC(=O)c1ccc(OCC(=O)N2CCCCC2)cc1
inactive: activation [1] -3% | Potency [2] | Potency [3]

C[C@@H]1CC[C@H]2C(C)(C)[C@H](O)[C@H](O)C[C@]2(C)[C@@]12Cc1c(O)cc3c(c1O2)CNC3=O
inactive: activation [1] -3.82% | Potency [2] | Potency [3]

CC(O)CCc1ccc(O[C@@H]2O[C@H](CO)[C@@H](O)[C@H](O)[C@H]2O)cc1 (stereo partly specified)
inactive: activation [1] -10.7% | Potency [2] | Potency [3]

C/C=C/C1OC2=C(C(=O)OC2(C)O)C(O)C1O (stereo unspecified)
inactive: activation [1] 28.2% | Potency [2] | Potency [3]

CC1CCC2(C)CCC3(C)C(=CCC4C5(C)CCC(O)C(C)(C(=O)O)C5CCC43C)C2C1C (stereo unspecified)
inactive: activation [1] 19.6% | Potency [2] | Potency [3]

CCc1cc(S(=O)(=O)O)c2cc(C(C)C)cccc1-2
inactive: activation [1] 4.33% | Potency [2] | Potency [3]

Cc1ccc(C)c(NC(=O)[C@@H]2CCCN2S(=O)(=O)c2cccc3cccnc23)c1
inactive: activation [1] -4.33% | Potency [2] | Potency [3]

O=C(Nc1ccn(Cc2c(F)cccc2C(F)(F)F)n1)c1c(F)cccc1F
inactive: activation [1] 1.67% | Potency [2] | Potency [3]

Cc1cn2cc(C(=O)N(C)CCO)cc(NC3CCOc4cccc(C)c43)c2n1 (stereo unspecified)
inactive: activation [1] -10.3% | Potency [2] | Potency [3]

CC(=O)OC1CCC2(C)C(CCC3(C)C2CC=C2C4CC(C)(C)CCC4(C)CCC23C)C1(C)C(=O)O (stereo unspecified)
inactive: activation [1] 27.7% | Potency [2] | Potency [3]

CC(=O)OC[C@]12[C@H](OC(C)=O)C(=O)[C@@H]3[C@@H](OC(C)=O)[C@@]14O[C@@]3(C)COC(=O)c1cccnc1[C@@H](C)[C@H](C)C(=O)O[C@@H]([C@H](O)[C@@H]2OC(C)=O)[C@]4(C)O
inactive: activation [1] 6.25% | Potency [2] | Potency [3]

C[C@@H]1O[C@@H](O[C@H]2[C@H](OC(=O)[C@]34CCC(C)(C)C[C@H]3C3=CCC5[C@@]6(C)CC[C@H](O[C@@H]7O[C@H](CO[C@@H]8OC[C@H](O)[C@H](O)[C@H]8O)[C@@H](O)[C@H](O)[C@H]7O)C(C)(C)C6CC[C@@]5(C)[C@]3(C)C[C@H]4O)OC[C@@H](O)[C@@H]2O)[C@H](O)[C@H](O)[C@H]1O[C@@H]1OC[C@H](O)[C@H](O[C@@H]2OC[C@@H](O)[C@H](O)[C@H]2O)[C@H]1O (stereo partly specified)
inactive: activation [1] 3.82% | activity change, negative = inhibition [2] 2.19% [at 11.2 µM] | activity change, negative = inhibition [3] 8.01% [at 11.2 µM]

CCCCCC(=O)N1CCC[C@H]1C(=O)N[C@@H](Cc1ccc(O)cc1)C(=O)OC (Hexanoyl-Pro-Tyr-OMe)
inactive: activation [1] -3.57% | Potency [2] | Potency [3]

CC1(C)O[C@]23C[C@H]1C[C@H](OC(=O)c1ccoc1)[C@]2(C)[C@@H](OC(=O)c1ccoc1)CCC3(C)O (stereo partly specified)
inactive: activation [1] -5.34% | Potency [2] | Potency [3]

CC1=C(C(=O)O)/C(=C/CO[C@@H]2O[C@H](COC(=O)/C=C/c3ccc(O)cc3)[C@@H](O)[C@H](O)[C@H]2O)C(O)C1 (stereo partly specified)
inactive: activation [1] -17.6% | Potency [2] | Potency [3]

COc1cc2nc(=NC(=O)c3cccnc3)n3c(c2cc1OC)NCC3
inactive: activation [1] 3.34% | Potency [2] | Potency [3]

COC(=O)[C@@]1(O)C=CC[C@@H]2[C@@]3(C)C[C@@H](c4ccoc4)OC(=O)[C@H]3CC[C@]21C
inactive: activation [1] 7.14% | Potency [2] | Potency [3]

CC1(C)C(=O)N2c3ccccc3[C@]3(CC(n4cnc5ccccc5c4=O)C(=O)O3)[C@H]2N1O (stereo partly specified)
inactive: activation [1] 1.53% | Potency [2] | Potency [3]

CC1=CC(=O)CC(C)(C)[C@@]1(O)/C=C/C(C)O[C@@H]1O[C@H](CO)[C@@H](O)[C@H](O)[C@H]1O (stereo partly specified)
inactive: activation [1] 15.3% | Potency [2] | Potency [3]

C[C@@H]1CC[C@]2(C(=O)O[C@@H]3O[C@H](CO)[C@@H](O)[C@H](O)[C@H]3O)CC[C@]3(C)C(=CCC4[C@@]5(C)C[C@@H](O)[C@H](O)C(C)(C)C5CC[C@]43C)C2[C@]1(C)O (stereo partly specified)
inactive: activation [1] -17.6% | Potency [2] | Potency [3]

CCN1C(=O)c2ccccc2C1Nc1ccc(OCCN2CCCCC2)cc1 (stereo unspecified)
inactive: activation [1] -18.4% | Potency [2] | Potency [3]

CCC1CC2C(C)=CC3CCCCC3C2(C)C2(OC(=O)C(C)(O)OC2=O)O1 (stereo unspecified)
inactive: activation [1] -16% | Potency [2] | Potency [3]

C[C@H]1[C@H](C)CC[C@]2(C(=O)O)CC[C@]3(C(=O)O)C(=CCC4[C@@]5(C)CC[C@H](O[C@@H]6O[C@@H](C)[C@H](O)[C@@H](O)[C@H]6O)C(C)(C)C5CC[C@]43C)[C@H]12 (stereo partly specified)
inactive: activation [1] -4.58% | Potency [2] | Potency [3]

CC#C[C@@H](CC(=O)O)c1ccc(OCc2ccc(CN3CCC4(C=Cc5ccccc54)CC3)s2)cc1
inactive: activation [1] 4.46% | Potency [2] | Potency [3]

CC1(CO)CC[C@]2(C(=O)O[C@@H]3O[C@H](CO)[C@@H](O)[C@H](O)[C@H]3O)CC[C@]3(C)C(=CCC4[C@@]5(C)C[C@H](O)[C@H](O[C@@H]6OC[C@@H](O)[C@H](O)[C@H]6O)[C@@](C)(CO)C5CC[C@]43C)C2C1 (stereo partly specified)
inactive: activation [1] -16% | Potency [2] | Potency [3]

O=C(OC1C=C(CO)C2C(OC3OC(CO)C(O)C(O)C3O)OC=CC12)c1ccc(O)cc1 (stereo unspecified)
inactive: activation [1] -16% | Potency [2] | Potency [3]

COc1ccc(S(=O)(=O)Nc2cc(Cl)cc(Cl)c2OC)cc1N1CCNCC1
inactive: activation [1] 8.04% | Potency [2] | Potency [3]

COc1ccc(/C=C/C(=O)O[C@@H]2[C@@H](OC(C)=O)[C@@H](OC(C)=O)[C@H](O[C@H]3[C@@H]4C=CO[C@@H](O[C@@H]5O[C@H](CO)[C@@H](O)[C@H](O)[C@H]5O)[C@@H]4[C@@]4(CO)O[C@@H]34)O[C@H]2C)cc1
inactive: activation [1] 5.34% | Potency [2] | Potency [3]

N#CC1C(=O)N=C(c2cc(Cl)ccc2O)C=C1c1cc(OCc2ccccc2)cc(OCc2ccccc2)c1 (stereo unspecified)
inactive: activation [1] -17.7% | Potency [2] | Potency [3]
